Reference: PubChem BioAssay (EPA / NIEHS)
Values joined by “and” are separate entries in the source; they are usually repeats but may differ in a detail not shown here. Identical values can stand only once. Results filed as inconclusive are left out. The source holds several records for some structures; these can differ, active in one and inactive in another. Active and inactive are the calls of the source. The calls were made as follows, unless noted: active = hit-call score of the fitted dose curve at least 0.9, where 1 is the maximum; inactive = score below 0.9.

Key:
[1] = CCTE_Shafer_MEA_dev_correlation_coefficient_mean: CCTE's Neural Network Formation Assay for Mean Correlation Coefficient, Shafer Lab (AID 2284093);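 as to AC50: well mean pairwise spike train correlation integrated as AUC over recording days 5 to 12; potency fitted for loss of correlation relative to DMSO vehicle wells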
Method in brief: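 Spontaneous activity recorded on days 5, 7, 9 and 12 post-plating; pairwise spike correlations are averaged across active electrodes and collapsed to an area-under-curve. Rat cortical cultures are dosed from plating through 12 days, with compound renewed at media changes.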

[2] = BSK_BT_PBMCCytotoxicity: PBMC Cytotoxicity Assessment in the BioMAP Diversity Plus: BT Assay (AID 2284225); details: primary human B cells with PBMC;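 also: PBMC viability measured by Alamar Blue dye reduction fluorescence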
Method in brief: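 Viability by Alamar Blue reduction (6 h, ex/em 546/580 nm) after 90 h culture of SEB/TSST-1-activated PBMC (20 ng/mL each) given compound 1 h before activation. DMSO served as baseline for curve fitting.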

[3] = UKN2_HCS_IMR90_neural_migration: University of Konstanz (UKN) Leist Lab Neural Crest Cell Migration Assay in human induced IMR90 Pluripotent Stem Cells (UKN2) (AID 2284204); details: actives raise or lower the signal
Method in brief: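 High-content imaging of calcein-AM and Hoechst stained cells quantifies migration into a stopper-defined gap after 24 h compound exposure. Neural crest cells from IMR90 iPSC migrated 24 h in EGF/FGF N2-S medium before dosing; DMSO baseline.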

[4] = IUF_NPC1b_proliferation_BrdU_72hr: Leibniz Research Institute for Environmental Medicine (IUF) 72-hour Neural Progenitor Cell Bromodeoxyuridine (BrdU) Proliferation Assay (NPC1b) (AID 2284207)
Method in brief: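 Human fetal cortex-derived (GW 16-19) neural progenitor spheres, 0.25-0.35 mm, one per well in EGF/FGF proliferation medium, exposed to compound for 72 h at 37C, pH 7.2-7.6. BrdU incorporation over the final 16 h read by luminescence ELISA, relative to DMSO.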

[5] = IUF_NPC1a_proliferation_area_72hr: Leibniz Research Institute for Environmental Medicine (IUF) 72-hour Neural Progenitor Cell Proliferation Area Assay (NPC1a) (AID 2284208)
Method in brief: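 Spheres of 0.3 mm are plated singly in growth-factor medium and exposed from day 0. After three days at 37C and 5% CO2, sphere area is measured by phase contrast imaging, with activity referenced to DMSO.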

[6] = IUF_NPC1_viability_72hr: Viability Assessment at 72 hours in the Leibniz Research Institute for Environmental Medicine (IUF) Neural Progenitor Cell Proliferation Assay (NPC1) (AID 2284209)
Method in brief: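 Spheres of primary human neural progenitors were plated singly in proliferation medium and treated for 72 h. Mitochondrial reduction of resazurin was then measured by fluorescence and analysed against DMSO controls.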

[7] = CCTE_Mundy_HCI_Cortical_Synap_Neur_Matur_NeuriteSpotCountPerNeuriteLength: CCTE's Synaptogenesis and Neurite Maturation Assay in rat cortical cells for Neurite Spot Count per Neurite Length, Mundy Lab (AID 2284210)
Method in brief: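 Synaptophysin spots per unit neurite length, measured by automated imaging of MAP2/synaptophysin/Hoechst-stained neurons. Cultures from rat cortex received chemical at DIV 7 with media change through DIV 12; glial growth arrested by AraC at DIV 5; DMSO baseline.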

[8] = CCTE_Mundy_HCI_Cortical_Synap_Neur_Matur_BPCount: CCTE's Synaptogenesis and Neurite Maturation Assay in rat cortical cells for Branch Point Count, Mundy Lab (AID 2284211)
Method in brief: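 HCI read-out of branch points from MAP2/synaptophysin/Hoechst immunofluorescence; rat cortical cultures, AraC DIV 5, dosing DIV 7, fixed DIV 12; fit in positive direction vs DMSO baseline.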

[9] = CCTE_Mundy_HCI_Cortical_NOG_NeuriteCount: CCTE's Neurite Outgrowth Assay in rat cortical cells for Neurite Count, Mundy Lab (AID 2284212);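 also: cells fixed about two days after chemical exposure began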
Method in brief: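 Rat cortical primary cells; compound added 2 h post-plating, 1/10 dilution of working solution. Anti-betaIII-tubulin/AF488 ICC; ArrayScan neurite count vs DMSO.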

[10] = CCTE_Mundy_HCI_Cortical_NOG_NeuriteLength: CCTE's Neurite Outgrowth Assay in rat cortical cells for Neurite Length, Mundy Lab (AID 2284213);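 as to AC50: neurites imaged about 48 to 50 h after chemical exposure began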
Method in brief: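 First, rat primary cortical cells were plated and, 2 h later, given test chemical as a 1/10 dilution. Finally, βIII-tubulin immunostaining enabled automated imaging of neurite length.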

[11] = CCTE_Mundy_HCI_Cortical_Synap_Neur_Matur_NeuriteLength: CCTE's Synaptogenesis and Neurite Maturation Assay in rat cortical cells for Neurite Length, Mundy Lab (AID 2284214)
Method in brief: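 Cultures of rat primary cortical cells received chemical at DIV 7 and were fixed at DIV 12, after glial arrest with AraC at DIV 5. Neurite length was measured by automated imaging of MAP2 immunofluorescence.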

[12] = CCTE_Mundy_HCI_Cortical_Synap_Neur_Matur_NeuriteSpotCountPerNeuron: CCTE's Synaptogenesis and Neurite Maturation Assay in rat cortical cells for Neurite Spot Count per Neuron Count, Mundy Lab (AID 2284215)
Method in brief: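 Rat cortical primary cultures; AraC DIV 5 to arrest glia; dosing + media change DIV 7; fixed DIV 12. Anti-MAP2/anti-synaptophysin, Hoechst nuclei; HCI puncta count per neuron, positive fitting direction vs DMSO.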

[13] = CCTE_Mundy_HCI_Cortical_Synap_Neur_Matur_SynapseCount: CCTE's Synaptogenesis and Neurite Maturation Assay in rat cortical cells for Synapse Count, Mundy Lab (AID 2284218)
Method in brief: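 Cells were plated, allowed 2 hr to attach, treated with AraC at DIV 5, then exposed to chemicals from DIV 7 until DIV 12. After fixation and MAP2/synaptophysin immunolabelling, synapses per neuron were quantified by automated imaging against DMSO.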

[14] = CCTE_Mundy_HCI_Cortical_Synap_Neur_Matur_NeuriteCount: CCTE's Synaptogenesis and Neurite Maturation Assay in rat cortical cells for Neurite Count, Mundy Lab (AID 2284222)
Method in brief: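 Rat primary cortical cells; AraC added at DIV 5, chemicals dosed with media change at DIV 7 through DIV 12. MAP2/synaptophysin/Hoechst immunostaining, high-content imaging of neurite number; fitted relative to DMSO.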

[15] = CCTE_Mundy_HCI_Cortical_Synap_Neur_Matur_CellBodySpotCount: CCTE's Synaptogenesis and Neurite Maturation Assay in rat cortical cells for Cell Body Spot Count, Mundy Lab (AID 2284223)
Method in brief: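 Rat cortical neurons; AraC @ DIV 5; dose + media change DIV 7; fix DIV 12; anti-MAP2/anti-synaptophysin IF, Hoechst; HCI count of soma synaptophysin puncta/neuron; DMSO = negative control.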

[16] = CCTE_Mundy_HCI_hNP1_Pro_ResponderAvgInten: CCTE's Proliferation Assay in human neuroprogenitor cells, Mundy Lab (AID 2284224; active = hit-call score of the fitted dose curve at least 0.9, where 1 is the maximum;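 also: human neural progenitor cells hNP1 derived from WA09 embryonic stem cells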)
Method in brief: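 Proliferation was scored as BrdU labelling intensity in human neural progenitors derived from WA09 embryonic cells, measured 26.25 hours after chemical dosing. Activity was fitted relative to DMSO.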

[17] = TAMU_PeakParms_SingleDonor1434_Chronotropy: Texas A&M University (TAMU) 1.5-hr Human Induced Pluripotent Stem Cell (iPSC)-derived Cardiomyocytes Calcium (Ca+2) Flux Assay for Cardiotoxicity: Chronotropy (changes in peak frequency) (AID 2284217); details: actives raise or lower the signal
Method in brief: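 iPSC-derived cardiomyocytes (single donor 1434) dosed at 0.2, 1, 10 and 100 uM in 0.5% DMSO for 1.5 h at 37C; Ca2+ dye fluorescence gave average beat frequency. Zero-beat points removed; bidirectional fit versus DMSO, POD as EC05.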

[18] = CCTE_Mundy_HCI_hN2_NOG_NeuriteCount: CCTE's Neurite Outgrowth Assay in human hN2 cells for Neurite Count, Mundy Lab (AID 2284219; active = hit-call score of the fitted dose curve at least 0.9, where 1 is the maximum)
Method in brief: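 In this morphology assay, hNP1-derived neurons received test chemical 2 h post-plating and were fixed two days later in warm paraformaldehyde/sucrose containing Hoechst 33342. Neurites, labelled by rabbit anti-βIII-tubulin (1:800) and Alexa Fluor-488 (1:500), were counted automatically.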

[19] = CCTE_Mundy_HCI_hN2_NOG_NeuriteLength: CCTE's Neurite Outgrowth Assay in human hN2 cells for Neurite Length, Mundy Lab (AID 2284220; active = hit-call score of the fitted dose curve at least 0.9, where 1 is the maximum)
Method in brief: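 Plate hNP1-derived neurons, then add chemical 2 h later as a 1/10 dilution. Stain with anti-βIII-tubulin then Alexa Fluor-488 secondary, and image automatically to measure neurite length.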

[20] = CCTE_Mundy_HCI_hN2_NOG_NeuronCount: CCTE's Neurite Outgrowth Assay in human hN2 cells for Neuron Count, Mundy Lab (AID 2284221; active = hit-call score of the fitted dose curve at least 0.9, where 1 is the maximum)
Method in brief: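 Read-out is the number of betaIII-tubulin-positive neurons imaged by automated high-content analysis, with DMSO as negative control.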

Measured: AC50

O=C(O)C(F)(F)C(F)(F)C(F)(F)C(F)(F)C(F)(F)C(F)(F)C(F)(F)C(F)(F)F
inactive: [1] | [2]

CO/C=C(/C(=O)OC)c1ccccc1COc1cccc(C(F)(F)F)n1
inactive: [3] | [4]
active: [1] 244 nM and 459 nM | [5] 12.6 µM | [6] 25.3 µM | [7] 1.09 µM | [8] 1.16 µM | [9] 1.55 µM | [10] 1.43 µM | [11] 0.731 µM | [12] 0.688 µM | [13] 0.871 µM | [14] 1.46 µM | [15] 1.16 µM | [16] 86.9 µM

c1cc2ccc3cccc4ccc(c1)c2c34
active: [17] 50 µM
inactive: [1]

Sc1ccccc1
inactive: [2]

O=C(O)C(F)(F)C(F)(F)C(F)(F)C(F)(F)C(F)(F)C(F)(F)C(F)(F)C(F)(F)C(F)(F)F
active: [2] 5.95 µM
inactive: [2]

COc1ccc(O)c(C(C)(C)C)c1
inactive: [1] | [7] | [8] | [9] | [10] | [11] | [12] | [13] | [14] | [15] | [16]

ClC1=C(Cl)[C@]2(Cl)[C@@H]3[C@H]4C[C@H]([C@@H]5O[C@H]45)[C@@H]3[C@@]1(Cl)C2(Cl)Cl
inactive: [1]

Oc1ccc(C(c2ccc(O)cc2)(C(F)(F)F)C(F)(F)F)cc1
inactive: [1]

ClC1=C(Cl)[C@]2(Cl)[C@@H]3[C@@H](Cl)[C@H]4O[C@H]4[C@@H]3C1(Cl)C2(Cl)Cl
active: [1] 27.5 µM | [8] 3.36 µM | [9] 16.6 µM | [10] 16 µM | [11] 4.05 µM | [12] 8.58 µM | [13] 9.03 µM | [18] 13.2 µM | [19] 13.1 µM | [20] 5.59 µM | [15] 9.92 µM | [16] 15.8 µM
inactive: [7] | [14]

NS(=O)(=O)C(F)(F)C(F)(F)C(F)(F)C(F)(F)C(F)(F)C(F)(F)C(F)(F)C(F)(F)F
inactive: [1] | [2]
active: [1] 22.6 µM

ClC(Cl)=C(c1ccc(Cl)cc1)c1ccc(Cl)cc1
active: [1] 3.9 µM

ClC1=C(Cl)[C@]2(Cl)[C@@H]3[C@@H]4C[C@@H]([C@H]5O[C@@H]45)[C@@H]3[C@@]1(Cl)C2(Cl)Cl
inactive: [19]
active: [1] 23.6 µM | [7] 25.5 µM | [10] 8.83 µM | [11] 12.8 µM | [12] 13 µM | [17] 4.73 µM | [13] 13.2 µM | [20] 50 µM | [15] 24 µM | [16] 25.2 µM

O=S(=O)(O)C(F)(F)C(F)(F)C(F)(F)C(F)(F)F
not listed: [16] | [17] | [18] | [19] | [20]
inactive: all other assays above

Clc1ccc(C(c2ccccc2Cl)C(Cl)(Cl)Cl)cc1 (configuration not stated)
active: [1] 0.199 µM

CCOP(=S)(OCC)SCSC(C)(C)C
active: [1] 23.3 µM and 24.2 µM | [7] 23 µM | [8] 80.7 µM and 23.2 µM | [10] 91 µM and 79.2 µM | [11] 81.5 µM and 17.5 µM | [12] 81 µM and 22.9 µM | [13] 79.7 µM and 22.9 µM | [14] 22.5 µM | [15] 22.9 µM
inactive: [3] | [4] | [5] | [6] | [7] | [18] | [19] | [20] | [14] | [15] | [16]

O=C(O)C(F)(F)C(F)(F)C(F)(F)C(F)(F)C(F)(F)F
inactive: [1] | [2]

CCC(C)(c1ccc(O)cc1)c1ccc(O)cc1
inactive: [1]

O=S(=O)(O)C(F)(F)C(F)(F)C(F)(F)C(F)(F)C(F)(F)C(F)(F)F
not listed: [17] | [18] | [19] | [20]
inactive: all other assays above

Oc1c(Cl)c(Cl)c(Cl)c(Cl)c1Cl
inactive: [2]

C=CC(N)=O
not listed: [2] | [3] | [16]
inactive: all other assays above
